# Test results: PubChem BioAssay (NCATS)
# Where “and” joins values, the source holds several entries; their conditions need not be identical. Identical values can stand only once. A number with no mark means an inactive call. Inconclusive results are not listed. A call without a number means that no potency is given here. Calls of active or inactive are those of the source. Unless noted, calls come from the whole dose curve; as a rule, active = well fitted curve in the direction sought with a large enough effect; inconclusive = small, poorly fitted or top-dose-only effect, or another doubt; inactive = no such curve, though single readings can be large; an effect the other way counts as inactive or inconclusive.
# Tests used:
# [1] = molecular target: Cytochrome P450 2C9 (Homo sapiens) (UniProt P11712); assay: qHTS Assay for Inhibitors and Substrates of Cytochrome P450 2C9 (AID 883); details: recombinant CYP2C9, luciferin-H luminescence, 60 min; series mostly up to 57.1 µM; note: nearly all actives have a fitted effect of over 60% in size; note: potency is the fitted concentration of half-maximal effect
# Procedure, shortened: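 Signal: luciferase luminescence reporting luciferin produced by CYP2C9. Conditions: 10nM enzyme, Luciferin-H 100uM at KM, 25mM KPO4, 37C, 60 min NADPH-driven reaction. Reference: 57uM sulphaphenazole as 100% inhibition.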
# [2] = molecular target: Cytochrome P450 2D6 (Homo sapiens) (UniProt P10635); assay: qHTS Assay for Inhibitors and Substrates of Cytochrome P450 2D6 (AID 891); details: recombinant CYP2D6, luciferin-ME EGE luminescence; series mostly up to 57.1 µM; note: nearly all actives have a fitted effect of over 60% in size; note: potency is the fitted concentration of half-maximal effect;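 for activity change, negative = inhibition: luciferin methyl ether substrate demethylated by CYP2D6 with NADPH regeneration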
# Procedure, shortened: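 Human CYP2D6 (5 nM) with 30 uM Luciferin-ME EGE (at Km) in 100 mM KPO4, compound preincubated 10 min, then NADPH regeneration system for 60 min at room temperature. Luciferin read by luminescence; normalized to 1.43 uM quinidine.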
# [3] = qHTS Assay for Identification of Small Molecule Antagonists for NFkB Signaling Pathway (AID 895; active = well fitted inhibition curve with a large enough effect in the signal ratio, with a control signal flat, not every such curve was filed as active; the % refers to the signal ratio); details: NFkB beta-lactamase reporter cells, FRET ratio 460/530; series mostly up to 38.3 µM
# Procedure, shortened: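 ME-180 NFkB-bla cells (beta-lactamase under NFkB response element), plated overnight, treated with compound then 10 pM TNF alpha (about EC50) for 5 hrs at 37 C. LiveBLAzer FRET read at 460/530 nm emission, 405 nm excitation.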
# [4] = molecular target: Guanine nucleotide-binding protein G(i) subunit alpha-1 (Homo sapiens) (UniProt P63096); assay: qHTS Assay for Inhibitors of RGS12 GoLoco Motif Activity (Green Fluorophore) (AID 879); details: Galphai1/FITC-RGS12 GoLoco peptide, fluorescence polarization; series mostly up to 57.1 µM;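 note: negative values mean loss of peptide binding seen as reduced polarization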
# Procedure, shortened: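 Fluorescence polarization assay: 50 nM Gαi1 with 10 nM FITC-labeled RGS12 GoLoco peptide in 10 mM Tris pH 7.5, 150 mM NaCl, 0.1 mM GDP, 0.05% NP40, 10 min at room temperature with compound.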
# [5] = molecular target: Cytochrome P450 3A4 (Homo sapiens) (UniProt P08684); assay: qHTS Assay for Activators of Cytochrome P450 3A4 (AID 885); details: recombinant CYP3A4, Luciferin-PPXE luminescence, 60 min; series mostly up to 57.1 µM; note: nearly all actives have a fitted effect of over 65% in size
# Procedure, shortened: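 Quantitative HTS format: compounds preincubated with 20nM human CYP3A4 and Luciferin-PPXE substrate at KM, reaction started by NADPH regeneration, stopped after 60 min, luciferase luminescence read 20 min later.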
# [6] = molecular target: Cytochrome P450 3A4 (Homo sapiens) (UniProt P08684); assay: qHTS Assay for Inhibitors and Substrates of Cytochrome P450 3A4 (AID 884); details: recombinant CYP3A4, Luciferin-PPXE luminescence; series mostly up to 57.1 µM; note: potency is the fitted concentration of half-maximal effect; nearly all actives have a fitted effect of over 50% in size
# Procedure, shortened: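 20 nM human CYP3A4 with 25 uM Luciferin-PPXE (at KM) in 200 mM KPO4, preincubated 10 min with compound; NADPH regeneration started a 60 min RT reaction. Luciferin detected by luminescence, normalized to 57 uM ketoconazole as full inhibition.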
# Cytochrome P450 3A4 (Homo sapiens), sequence (P08684 whole entry, looked up): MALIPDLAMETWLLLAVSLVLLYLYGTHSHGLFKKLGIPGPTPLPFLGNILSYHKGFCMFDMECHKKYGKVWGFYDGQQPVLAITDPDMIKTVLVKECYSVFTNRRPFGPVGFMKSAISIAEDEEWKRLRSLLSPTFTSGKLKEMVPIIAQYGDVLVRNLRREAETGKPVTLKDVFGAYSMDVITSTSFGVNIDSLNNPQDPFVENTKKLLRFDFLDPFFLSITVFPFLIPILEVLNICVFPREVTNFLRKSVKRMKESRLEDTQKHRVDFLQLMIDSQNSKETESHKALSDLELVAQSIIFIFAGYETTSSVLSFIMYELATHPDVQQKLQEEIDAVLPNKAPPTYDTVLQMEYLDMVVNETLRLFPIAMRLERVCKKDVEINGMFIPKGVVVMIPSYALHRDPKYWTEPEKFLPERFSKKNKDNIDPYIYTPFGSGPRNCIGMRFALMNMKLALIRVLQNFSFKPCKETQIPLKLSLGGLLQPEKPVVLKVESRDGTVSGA
# Cytochrome P450 2D6 (Homo sapiens), sequence (P10635 whole entry, looked up): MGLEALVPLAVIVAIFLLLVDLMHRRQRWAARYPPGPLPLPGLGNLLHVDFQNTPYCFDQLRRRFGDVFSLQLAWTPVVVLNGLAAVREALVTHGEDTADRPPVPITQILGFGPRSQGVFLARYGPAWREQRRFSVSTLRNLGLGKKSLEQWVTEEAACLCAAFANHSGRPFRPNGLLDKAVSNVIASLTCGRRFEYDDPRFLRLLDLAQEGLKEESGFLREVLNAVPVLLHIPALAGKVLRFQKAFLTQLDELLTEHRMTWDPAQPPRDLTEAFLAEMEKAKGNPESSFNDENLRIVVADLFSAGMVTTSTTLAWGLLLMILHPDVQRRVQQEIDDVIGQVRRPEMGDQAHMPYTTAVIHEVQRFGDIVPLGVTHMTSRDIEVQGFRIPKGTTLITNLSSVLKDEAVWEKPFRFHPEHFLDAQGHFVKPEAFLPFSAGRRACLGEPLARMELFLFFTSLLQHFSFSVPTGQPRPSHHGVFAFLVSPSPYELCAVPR
# Guanine nucleotide-binding protein G(i) subunit alpha-1 (Homo sapiens), sequence (P63096 whole entry, looked up): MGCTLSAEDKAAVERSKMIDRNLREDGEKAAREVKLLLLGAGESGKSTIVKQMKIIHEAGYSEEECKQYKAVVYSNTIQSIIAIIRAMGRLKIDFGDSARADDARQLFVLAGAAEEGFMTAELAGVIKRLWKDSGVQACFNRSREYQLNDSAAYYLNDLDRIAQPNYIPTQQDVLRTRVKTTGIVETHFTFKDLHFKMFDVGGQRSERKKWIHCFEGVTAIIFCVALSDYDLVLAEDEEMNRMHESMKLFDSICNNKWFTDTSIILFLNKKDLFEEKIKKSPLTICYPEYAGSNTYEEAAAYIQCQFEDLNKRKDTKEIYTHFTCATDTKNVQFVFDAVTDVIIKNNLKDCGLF
# Cytochrome P450 2C9 (Homo sapiens), sequence (P11712 whole entry, looked up): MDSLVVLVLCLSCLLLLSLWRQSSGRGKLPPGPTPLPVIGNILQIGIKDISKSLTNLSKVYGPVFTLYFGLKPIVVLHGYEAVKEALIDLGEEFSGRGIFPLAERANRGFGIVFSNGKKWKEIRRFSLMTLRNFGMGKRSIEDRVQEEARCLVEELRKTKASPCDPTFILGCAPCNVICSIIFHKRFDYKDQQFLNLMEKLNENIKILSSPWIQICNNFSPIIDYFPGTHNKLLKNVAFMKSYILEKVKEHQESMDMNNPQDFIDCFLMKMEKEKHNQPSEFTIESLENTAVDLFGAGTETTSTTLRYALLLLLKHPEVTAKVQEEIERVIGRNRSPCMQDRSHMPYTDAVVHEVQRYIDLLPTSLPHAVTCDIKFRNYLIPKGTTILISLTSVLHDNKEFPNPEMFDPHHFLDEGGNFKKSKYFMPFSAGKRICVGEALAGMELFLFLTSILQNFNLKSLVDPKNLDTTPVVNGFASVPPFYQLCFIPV
smiles,measurement,setting,value
O=C1C=CC(=O)C=C1,Potency,[1],inactive
same,Potency,[2],inactive
same,Potency,[3],inactive
CC(C)(C)c1cc(O)ccc1O,"activity change, negative = inhibition",[2],11.9% [at 11.4 µM]
C[N+]1(C)CCN(c2ccccc2)CC1,Potency,[4],inactive
same,outcome,[5],inactive
CC(=O)NBr,Potency,[4],inactive
O=[N+]([O-])c1cc(O)c(O)c([N+](=O)[O-])c1,Potency,[4],inactive
same,Potency,[1],10 µM (active) and 794 nM (active)
same,Potency,[2],inactive
same,Potency,[3],inactive
NC(=O)CI,Potency,[4],inactive
same,outcome,[5],inactive
same,Potency,[3],inactive
CCS(=O)(=O)Nc1cccc(C(=C2CCCCC2)c2cnc[nH]2)c1,Potency,[4],inactive
same,Potency,[1],631 nM (active)
same,Potency,[6],0.316 µM (active)
same,outcome,[5],inactive
same,Potency,[2],7.94 µM (active)
N#CC(C#N)=Cc1cc(O)c(O)c(O)c1,Potency,[4],inactive
same,outcome,[5],inactive
c1ccc2c(c1)[I+]c1ccccc1-2,Potency,[4],inactive
same,Potency,[6],3.16 µM (active)
same,outcome,[5],inactive
same,Potency,[2],3.98 µM (active) and 794 nM (active)
C[C@H](N)CN1CCc2ccc(Br)cc21,Potency,[4],inactive
CCN(CCCl)Cc1ccccc1Br,Potency,[4],inactive
Cc1sc2ccccc2c1CC1=NCCN1,Potency,[4],inactive
NC(=O)COc1c(F)cc(SCCNS(=O)(=O)c2ccccc2)cc1F,Potency,[4],inactive
same,outcome,[5],inactive
N[C@@H](Cn1oc(=O)[nH]c1=O)C(=O)O,Potency,[4],inactive
same,outcome,[5],inactive
CP(=O)(O)C1=CCNCC1,Potency,[4],inactive
same,outcome,[5],inactive
CCCN(CCC)CCc1ccc(O)c(O)c1,Potency,[4],inactive
O=S1(=O)N(CCN2CC=C(c3c[nH]c4cc(F)ccc34)CC2)c2cccc3c2N1CCC3,Potency,[4],inactive
same,Potency,[6],5.01 µM (active)
same,outcome,[5],inactive
same,Potency,[2],0.199 µM (active)
same,Potency,[3],inactive
